# PMC4336329 (PLoS ONE, 2015)
# Screen size: about 310,000 compounds; about 2,200 (0.71%) showed an effect of 50% or more. Effects have a minus sign here. The sample holds strong results, similar compounds and a random draw of the others, so the mix is not that of the screen.
# Target: human ether-à-go-go-related gene (hERG) potassium channel (human, UniProt Q12809)
# Assay: primary screen, population patch clamp on CHO cells stably expressing hERG; higher = less effect of the substance
# human ether-à-go-go-related gene (hERG) potassium channel, sequence (Q12809 whole entry, looked up): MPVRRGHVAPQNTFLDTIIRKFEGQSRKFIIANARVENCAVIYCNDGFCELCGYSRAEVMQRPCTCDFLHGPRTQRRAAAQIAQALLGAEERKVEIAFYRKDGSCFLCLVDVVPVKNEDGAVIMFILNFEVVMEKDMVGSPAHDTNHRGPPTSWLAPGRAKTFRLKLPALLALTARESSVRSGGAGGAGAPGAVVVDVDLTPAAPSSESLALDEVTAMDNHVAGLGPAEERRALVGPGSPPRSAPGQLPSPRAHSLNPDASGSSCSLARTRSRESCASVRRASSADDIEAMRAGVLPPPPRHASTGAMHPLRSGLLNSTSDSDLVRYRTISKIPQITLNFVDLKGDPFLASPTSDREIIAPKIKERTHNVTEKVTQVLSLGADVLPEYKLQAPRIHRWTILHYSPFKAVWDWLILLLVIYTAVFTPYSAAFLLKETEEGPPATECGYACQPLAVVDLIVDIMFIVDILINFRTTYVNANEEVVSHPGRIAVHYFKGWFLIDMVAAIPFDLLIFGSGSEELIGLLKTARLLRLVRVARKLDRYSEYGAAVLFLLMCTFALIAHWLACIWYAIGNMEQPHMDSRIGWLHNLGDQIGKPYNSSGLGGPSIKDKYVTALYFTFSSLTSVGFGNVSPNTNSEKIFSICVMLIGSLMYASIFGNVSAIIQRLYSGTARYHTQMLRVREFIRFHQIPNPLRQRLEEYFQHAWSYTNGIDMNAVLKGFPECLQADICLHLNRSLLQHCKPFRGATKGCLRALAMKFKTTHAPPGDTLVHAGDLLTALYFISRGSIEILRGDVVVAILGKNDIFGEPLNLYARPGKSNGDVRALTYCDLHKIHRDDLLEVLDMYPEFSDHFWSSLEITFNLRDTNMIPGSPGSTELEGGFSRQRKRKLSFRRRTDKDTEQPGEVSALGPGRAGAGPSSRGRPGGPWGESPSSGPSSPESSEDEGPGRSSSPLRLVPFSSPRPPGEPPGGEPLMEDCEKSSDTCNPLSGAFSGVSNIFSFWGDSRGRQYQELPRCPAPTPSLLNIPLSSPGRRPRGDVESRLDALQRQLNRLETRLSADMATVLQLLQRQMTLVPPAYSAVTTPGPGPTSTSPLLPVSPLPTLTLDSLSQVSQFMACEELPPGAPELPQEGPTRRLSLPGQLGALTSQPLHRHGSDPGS
row,Compound,"hERG current change (%, negative = inhibition) at 1uM [%]"
1,COc1cc(/C=C/C2=CC(C)(C)NC(=S)N2)cc(OC)c1OC,8.95
2,COc1ccc(CN(C)S(=O)(=O)c2nnc(NC(=O)c3cccc(F)c3)s2)cc1OC,6.86
3,COCCCn1c(=NC(=O)c2ccncc2)c(C#N)cc2c(=O)n3cccc(C)c3nc21,-53.3
4,Cc1ccccc1NC(=O)/C(=C\c1cccs1)NC(=O)c1ccco1,-3.3
5,O=C(CSc1nc2ccccc2c(=O)n1Cc1ccco1)N1CCCCCC1,-82.8
6,Cc1cc(C(=O)Nc2ccc(C(=O)O)cc2)c(-c2ccccc2)o1,-3.53
7,COc1ccc(C2CC(=O)n3c(nc4ccccc43)S2)cc1OC (stereo not shown),12.9
8,Cc1cc(N2CCCC2)ccc1NC(=O)CN1C(=O)NC(C)(c2ccccc2)C1=O (stereo not shown),16
9,Cc1ccc(C)c(Nc2ncnc(N)c2[N+](=O)[O-])c1,9.83
10,O=C(Nc1cccc(Cl)c1)NC1CCS(=O)(=O)C1 (stereo not shown),12.9
11,COc1cc(NC(=S)N2CCN(C)CC2)cc(OC)c1,14.3
12,CS(=O)(=O)Nc1ccc(C(=O)N2CCN(c3ccccc3F)CC2)cc1,-69.2
13,CCOCCCn1c(=N)c(C(=O)NCCN2CCOCC2)cc2c(=O)n3cccc(C)c3nc21,-17
14,CC(=O)Nc1ccc(S(=O)(=O)N2CCN(C34CC5CC(CC(C5)C3)C4)CC2)cc1,3.31
15,O=S(=O)(c1ccc2nc(-c3ccccc3)[nH]c2c1)N1CCN(c2ccc(Cl)cc2)CC1,5.61
16,Cl.Nc1c2c(nc3ccccc13)CCCC2,-12.6
17,CN(C)c1ccc(/C=N/NC(=O)C(O)(c2ccccc2)c2ccccc2)o1,-5.86
18,COc1cc2c(cc1OC)CN(c1nc(CN3CCOCC3)nc3sc4c(c13)CCC(C)C4)CC2 (stereo not shown),5.29
19,COc1ccc(C2c3ccc4ccccc4c3Oc3ncn(CCCO)c(=N)c32)cc1 (stereo not shown),-40.6
20,O=C1C(=O)N(CCN2CCOCC2)C(c2cccc(Cl)c2)/C1=C(\O)c1ccc2c(c1)OCCO2 (stereo not shown),2.15
21,CC1(C)Cc2c(cnn2-c2ccc(F)cc2)C(NC(=O)c2cnccn2)C1 (stereo not shown),-6.77
22,CCOC(=O)c1[nH]c2ccc(OCC)cc2c1NC(=O)CN1CCN(c2ccccc2)CC1,15.9
23,CC(C)c1ccccc1OS(N)(=O)=O,4.02
24,O=C(c1cc(F)ccc1F)C1CCCN(CCCc2ccccc2)C1 (stereo not shown),-76.6
25,O=C(COC(=O)c1ccco1)NCC1CCCO1 (stereo not shown),-0.29
26,COc1ccc(/C=N/NC(=O)c2ccncc2)cc1CN1CCOCC1,6.59

row,Compound,"hERG current change (%, negative = inhibition) at 1uM [%]"
1,CCOC(=O)c1cc2c(=O)n3ccccc3nc2n(Cc2ccccc2)c1=N,-68.9
2,CCOC(=O)Cc1csc(NC(=O)c2ccc(OC)c(OC)c2)n1.Cl,-6.29
3,Cl.N=c1n(CCN2CCCCC2)c2ccccc2n1CC(O)c1ccco1 (stereo not shown),-4.15
4,Cc1cc2cc3c(=O)[nH]c(=O)[nH]c3nc2cc1C,12.1
5,CC(C)(C)NC(=O)C1Cc2ccccc2CN1S(=O)(=O)c1ccc(F)cc1 (stereo not shown),3.91
6,O=S(=O)(c1cccs1)N1CCN(c2ccnc3cc(Cl)ccc23)CC1,-2.74
7,Cc1cc(NC(=O)CCN2CCN(Cc3ccccc3)CC2)ccc1Br.Cl,7.35
8,CCOc1ccc(/C=N/NC(=O)C2CC2)cc1OC,19.1
9,CCN1CCN(c2ccc(S(=O)(=O)N3CCCCC3)cc2NC(=O)c2ccc([N+](=O)[O-])o2)CC1,-73.3
10,NC(=O)CSc1nc2ccccc2c(=O)n1Cc1ccco1,-15.1
11,COc1c(/C=N/NC(=O)c2ccccc2O)c(CCN(C)C(C)=O)cc2c1OCO2,8.13
12,CN(C)S(=O)(=O)N1CCC(Oc2cccc(C(=O)NC3CCCCC3)c2)CC1,2.87
13,CCc1ccc(-c2nc(CN3CCC(C(=O)NCc4ccco4)CC3)c(C)o2)cc1,-51.1
14,O=C1OCCC1Sc1nc2ccccc2c(=O)n1Cc1ccccc1 (stereo not shown),-64.6
15,COc1ccc(CN2CCCC(C(=O)c3ccc(SC)cc3)C2)cc1Cn1cccn1 (stereo not shown),-68.5
16,CC1CCN(S(=O)C23CC4CC(CC(C4)C2)C3)CC1 (stereo not shown),16.3
17,CC(C(O)c1ccc(O)cc1)N1CCC(Cc2ccccc2)CC1.O=C(O)C(O)C(O)C(=O)O (stereo not shown),-33.4
18,CC1(c2ccc(OC(F)F)cc2)NC(=O)N(CC(=O)Nc2ccc(OC(F)F)cc2)C1=O (stereo not shown),-100
19,Cc1ccc(Cn2c(=N)n(CC(O)COc3ccccc3)c3ccccc32)cc1.Cl (stereo not shown),-36.1
20,CCc1ccc(-c2nc(CN3CCC(C(=O)NCc4ccc(F)cc4)CC3)c(C)o2)cc1,-12.4
21,CCOC(=O)C1(Cc2ccc(Cl)cc2)CCN(C(=O)C2=NNC(=O)CC2)CC1,-61.2
22,CCOCCCN(C)C1CCN(C(=O)c2oc3ccccc3c2NC(=O)Cc2cccc([N+](=O)[O-])c2)CC1,-83.8
23,CC(NC(=O)c1cc(S(=O)(=O)N(C)C)ccc1Cl)c1ccc(-n2ccnc2)cc1 (stereo not shown),-55.3
24,NS(=O)(=O)c1ccc(CCNC(=O)c2ccccc2F)cc1,4.79
25,CCOC(=O)N1CCN(C(=O)/C(=C/c2cccs2)NC(=O)c2cccs2)CC1,-6.55
26,CSc1ccc(NC(=O)NCCCN2CCN(c3ccccc3F)CC2)cc1,-12.8
